Most compounds without a hit are left out; they make up all but 19% or so of the library.
MCF10A rereplic: DNA re-replication induction in MCF 10a cells | MCF 10A DNA re-replication, Hoechst nuclear intensity, 48 h | Potency, µM (titrated, usually from 46.1 µM), actives largely listed as activators | actives 2.9% (n = 350,000); further: nearly all actives have a fitted effect of over 50% in size
IL-1B inflam inh: inhibitors of inflammasome signaling (IL-1 beta secretion) | activity change, % at 57.5 µM | actives 4.7% (n = 360,000) | THP-1 LPS/ATP IL-1B secretion, AlphaLISA, 16 h; active compounds read low; in the data active means activity change below about -50%; inconclusive means mostly about -30% to -49%
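Secreted IL-1B measured by AlphaLISA bead assay after 16 h compound exposure of THP-1 cells; compounds (final up to 57.5 uM) added 1 h before LPS (250 ng/mL) and ATP (1.25 mM) stimulation; lower signal means less secretion.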
DT40 TDP1 no CPT: qHTS for Inhibitors of human tyrosyl-DNA phosphodiesterase 1 (TDP1): qHTS in cells in absence of CPT; Potency, µM (titrated, usually from 46.2 µM), actives largely listed as inhibitors; DT40 Tdp1-/- hTDP1 cells, no CPT, ATP luminescence, 48 h; actives 15% (n = 420,000); further: nearly all actives have a fitted effect of over 55% in size
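Luminescent ATP content (CellTiter-Glo) served as the growth readout. Knockout chicken DT40 cells expressing human TDP1 were exposed to compounds without camptothecin for a minimum 48 hr at 37 °C.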
DT40 TDP1 CPT: growth inhibition of DT40 Tdp1-/-;hTDP1 cells with camptothecin (screen for TDP1 inhibitors); actives 12% (n = 420,000); chicken DT40 Tdp1-/-;hTDP1 cells + 20 nM CPT, ATP luminescence, 48 h; Potency, µM (titrated, usually from 46.2 µM), most hits filed as inhibitors; further: nearly all actives have a fitted effect of over 55% in size
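Chicken DT40 Tdp1-/- cells stably complemented with human TDP1 were seeded at 400 cells/well in medium containing 20 nM camptothecin, exposed to pin-transferred compounds, and grown at 37 °C for at least 48 hr. Viability was read as ATP luminescence.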
Chronic BCR inh: blocks chronic active B-cell receptor signaling; ABC-DLBCL IkBa-CBG/CBR reporter, luminescence ratio, 4 h; Potency, µM (series often up to 46.1 µM), hits mostly inhibitors; actives 0.05% (n = 340,000); active means well fitted inhibition curve with a large enough effect in the signal ratio, with a control signal flat, not every such curve was filed as active; inconclusive means small, poorly fitted or top-dose-only effect, or effect the other way, or a change in a side signal; the % refers to the signal ratio
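Compounds up to 46 uM were incubated four hours with TMD8 cells whose green CBG68 luciferase is fused to IkappaBalpha; red CBR luminescence normalised the signal, and concentration-effect curves were fitted to fusion, red and ratio data.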
SW480 rereplic: induces DNA re-replication in SW480 colon adenocarcinoma cells. actives 1.8% (n = 340,000). AID 624297. SW480 DNA re-replication, Hoechst DNA content imaging, 48 h. Potency, µM (highest dose often 46.1 µM), hits mostly activators; further: nearly all actives have a fitted effect of over 55% in size
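First, 250 cells per well were seeded. Next, compound or vehicle (23 nL) was pinned in, plates sat 48 hr at 37 C. Finally Hoechst was added for 40 min before fluorescence scanning.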
Large screens that a line does not name were inactive. Unless noted, the call rests on the fitted dose curve; in most records, active means well fitted curve in the direction sought with a large enough effect; inconclusive means small, poorly fitted or top-dose-only effect, or another doubt; inactive means no such curve, though single readings can be large; an effect the other way counts as inactive or inconclusive.

Cc1ccc(C2(c3ccc(C)cc3)CC2C(=O)Nc2ccc([N+](=O)[O-])cc2O)cc1 (configuration not stated)	MCF10A rereplic inconclusive, IL-1B inflam inh -73, DT40 TDP1 no CPT 2.6µM, DT40 TDP1 CPT 3.7µM, Chronic BCR inh inconclusive
O=c1c(-c2cccs2)nc2cnc(Oc3cccc(Cl)c3)nc2n1C1CC1	none (no result: MCF10A rereplic, IL-1B inflam inh, Chronic BCR inh, SW480 rereplic)
CCc1ccc(OCCNc2cc(N3CCNC(C)C3)ccc2[N+](=O)[O-])cc1 (configuration not stated)	MCF10A rereplic inconclusive, IL-1B inflam inh -67, DT40 TDP1 no CPT inconclusive, DT40 TDP1 CPT 23µM, Chronic BCR inh inconclusive
O=C(Nc1ccc(S(=O)(=O)NCc2ccccc2)cc1)C1CCCCC1	DT40 TDP1 no CPT inconclusive, DT40 TDP1 CPT inconclusive
CON(c1nc(Cl)nc(N(C)C)n1)S(=O)(=O)c1ccc(C)cc1	MCF10A rereplic inconclusive, IL-1B inflam inh -63.1, DT40 TDP1 no CPT 16.4µM, Chronic BCR inh inconclusive, SW480 rereplic inconclusive
COc1ccc(CCNC(=O)c2ccc(Nc3nc4ccccc4n4nnnc34)cc2)cc1OC	DT40 TDP1 no CPT inconclusive (no result: MCF10A rereplic, IL-1B inflam inh, Chronic BCR inh, SW480 rereplic)
COc1ccccc1N1CCN(C(=O)CN(CCc2ccccc2)S(C)(=O)=O)CC1	DT40 TDP1 no CPT 10µM, DT40 TDP1 CPT inconclusive
CCN1CCN(c2nc(-c3ccccn3)nc3ccccc23)CC1	DT40 TDP1 no CPT 20.6µM, DT40 TDP1 CPT inconclusive, SW480 rereplic inconclusive
c1ccc(CN(Cc2ccccc2)c2ncnc3c2nnn3Cc2ccccc2)cc1	none
CN(C)C(=O)c1ccc2c(c1)N(CC(=O)NCc1ccc(F)cc1)C(=O)C1CCCCN21 (configuration not stated)	none (no result: MCF10A rereplic, IL-1B inflam inh, Chronic BCR inh, SW480 rereplic)
COc1ccc(OC)c(C2=NOC(C(=O)NCc3cccnc3)C2)c1 (configuration not stated)	MCF10A rereplic inconclusive, DT40 TDP1 no CPT inconclusive, DT40 TDP1 CPT inconclusive
O=C(NCc1ccccc1)c1cc(C2COCCN2C(=O)CCc2ccccc2)on1 (configuration not stated)	none (no result: MCF10A rereplic, Chronic BCR inh, SW480 rereplic)
CCc1ccc(NC(=O)c2ccc3c(c2)N(Cc2ccc(C)cc2)CCS3)cc1	DT40 TDP1 no CPT inconclusive, DT40 TDP1 CPT 15µM (no result: MCF10A rereplic, IL-1B inflam inh, Chronic BCR inh, SW480 rereplic)
CCc1ccccc1NC(=O)CSc1nc2ncccc2o1	none (no result: MCF10A rereplic, IL-1B inflam inh, SW480 rereplic)
O=C(Cc1ccc(NC(=O)N2CCCCc3ccccc32)cc1)Nc1ccccc1Br	DT40 TDP1 no CPT 21µM, DT40 TDP1 CPT inconclusive (no result: MCF10A rereplic, IL-1B inflam inh, Chronic BCR inh, SW480 rereplic)
COc1ccc(S(=O)(=O)N(C)CC(=O)N2CCN(c3ccc(F)cc3)CC2)cc1OC	DT40 TDP1 no CPT 22µM, DT40 TDP1 CPT inconclusive
COc1ccc(/C=C/C(=O)Nc2nc(-c3cccs3)ns2)cc1	DT40 TDP1 no CPT 18.4µM, DT40 TDP1 CPT inconclusive (no result: MCF10A rereplic, IL-1B inflam inh, Chronic BCR inh, SW480 rereplic)
Cc1ccc(C)c(OCC(=O)N2CCc3ccccc3C2)c1	Chronic BCR inh inconclusive
CC(C)C[C@H]1CN=C(Nc2ccccc2)N1CC1CCC(C(C)(C)C)CC1 (some centres not stated)	MCF10A rereplic inconclusive, IL-1B inflam inh -87, DT40 TDP1 no CPT 6.5µM, DT40 TDP1 CPT 5.8µM, Chronic BCR inh inconclusive
CC1(C)CC(=O)c2cnc(N3CCc4ccccc43)nc2C1	MCF10A rereplic inconclusive, DT40 TDP1 no CPT 25.9µM, DT40 TDP1 CPT inconclusive (no result: IL-1B inflam inh)
O=C(NCCCN1CCCCC1)c1ccc(CS(=O)c2ccc(F)cc2)o1 (configuration not stated)	none
O=[N+]([O-])c1cc(-c2n(-c3ccccn3)c3ccccc3[n+]2-c2ccccn2)ccc1Cl	DT40 TDP1 no CPT 23.1µM, DT40 TDP1 CPT 16.4µM, Chronic BCR inh inconclusive
OC1CCN(Cc2cn(Cc3ccccc3)nc2-c2cc3ccccc3o2)CC1	IL-1B inflam inh inconclusive
O=C(Nc1cccc(NC(=O)c2ccco2)c1)c1ccc([N+](=O)[O-])cc1	Chronic BCR inh inconclusive
Cc1c(C(=O)Nc2ccc3c(c2)OCCO3)sc2ncnc(N3CCCCC3C)c12 (configuration not stated)	MCF10A rereplic inconclusive, IL-1B inflam inh inconclusive, DT40 TDP1 no CPT 15µM, DT40 TDP1 CPT inconclusive, Chronic BCR inh inconclusive
CSc1nc2nccc(/C=C\c3ccccc3)n2n1	MCF10A rereplic inconclusive, IL-1B inflam inh -105, DT40 TDP1 no CPT 23µM, DT40 TDP1 CPT inconclusive, SW480 rereplic inconclusive
Cn1cccc1/C=C1/SC(=S)N(CC(=O)O)C1=O	none
O=C(Nc1ccnc(-c2ccncc2)n1)c1ccc(Cl)cc1	none
O=c1oc2ccccc2c(Nc2ccc(O)cc2)c1[N+](=O)[O-]	DT40 TDP1 CPT inconclusive, Chronic BCR inh inconclusive
COc1ccc(N(C)S(=O)(=O)c2ccc(Cl)c(C(=O)NCC(C)(C)N3CCOCC3)c2)cc1	DT40 TDP1 no CPT 9.2µM, DT40 TDP1 CPT 9.2µM
COc1ccc(Nc2cc(C)c3cc(NC(=O)c4cc(OC)cc(OC)c4)ccc3n2)cc1	DT40 TDP1 no CPT 7.3µM, DT40 TDP1 CPT 9.2µM (no result: MCF10A rereplic, IL-1B inflam inh, Chronic BCR inh, SW480 rereplic)
COc1ccc(/C=N/Nc2cc(C)nc(N)n2)cc1	none
CCNc1c([N+](=O)[O-])c(=O)oc2ccccc12	none
COc1ccc(C2C(C(C)=O)=C(O)C(=O)N2c2nc3ccccc3s2)cc1OC (configuration not stated)	MCF10A rereplic 2.3µM, Chronic BCR inh inconclusive, SW480 rereplic inconclusive
O=C1Nc2ccccc2N=C(c2ccc3c(c2)OCO3)C1N(C(=O)c1ccnc2ccccc12)c1ccccc1 (configuration not stated)	IL-1B inflam inh inconclusive, DT40 TDP1 no CPT 18µM, DT40 TDP1 CPT 21µM (no result: MCF10A rereplic, Chronic BCR inh, SW480 rereplic)
O=C(c1ccc(S(=O)(=O)Nc2ccccc2)cc1)N1CCC1	DT40 TDP1 CPT inconclusive, Chronic BCR inh inconclusive, SW480 rereplic 15µM
Cc1ccc([N+](=O)[O-])cc1S(=O)(=O)NCCc1c(C)[nH]c2c(C)cccc12	DT40 TDP1 no CPT inconclusive, DT40 TDP1 CPT inconclusive
Cc1c(C(=O)N2CCCC2)c(S(=O)(=O)Nc2ccccc2)c(C)n1C	none
O=C(CS(=O)(=O)Cc1ccccc1)N1CCN(c2cccc(C(F)(F)F)c2)CC1	DT40 TDP1 no CPT inconclusive, DT40 TDP1 CPT inconclusive
COc1ncc2nc(-c3ccc(F)cc3)c(=O)n(C[C@H]3CCCO3)c2n1	none (no result: MCF10A rereplic, IL-1B inflam inh, Chronic BCR inh, SW480 rereplic)
COC(=O)c1ccccc1NC(=S)N(Cc1ccc2c(c1)OCO2)Cc1cc2ccc(C)cc2[nH]c1=O	DT40 TDP1 no CPT inconclusive, DT40 TDP1 CPT inconclusive
COCCCNC(=O)c1ccc(Cn2c(=O)c3ccccc3n(CC(=O)NCCc3ccc(OC)c(OC)c3)c2=O)cc1	DT40 TDP1 no CPT 18.4µM, DT40 TDP1 CPT 23.1µM, SW480 rereplic inconclusive
Cc1ccc(C)c(N2C(=O)N(Cc3ccccc3C)c3ccccc3S2(=O)=O)c1	DT40 TDP1 no CPT 29µM, DT40 TDP1 CPT 18µM, Chronic BCR inh inconclusive (no result: MCF10A rereplic, IL-1B inflam inh, SW480 rereplic)
COc1ccc(CCN(C)C(=O)c2cc(S(=O)(=O)N3CCCCC3)ccc2Cl)cc1OC	DT40 TDP1 no CPT 23µM, DT40 TDP1 CPT inconclusive
CCOC(=O)c1sc(N2C(=O)C(O)=C(C(=O)c3ccc(C)o3)C2c2ccc(OC)c(OC)c2)nc1C (configuration not stated)	MCF10A rereplic inconclusive, DT40 TDP1 no CPT inconclusive, DT40 TDP1 CPT 23µM, SW480 rereplic inconclusive

Source: PubChem
